The supplement of paper PMC11732987, “Enantioselective OTUD7B fragment discovery through chemoproteomics screening and high-throughput optimisation” (Communications Chemistry, 2025)

Tests used:
Experiment in all cases: log2 ratio of Biotin-Ahx-Ub-VS probe labelling (fragment/DMSO); higher = less target engagement (more negative = stronger competition), active = hit call of the paper (q ≤ 0.05, log2 ratio ≤ -1)
Settings in all cases: compound concentration: 200 uM; treatment time: 3 h
[1] = molecular target: T1, USP19 (UniProt O94966)
T1 sequence (whole entry): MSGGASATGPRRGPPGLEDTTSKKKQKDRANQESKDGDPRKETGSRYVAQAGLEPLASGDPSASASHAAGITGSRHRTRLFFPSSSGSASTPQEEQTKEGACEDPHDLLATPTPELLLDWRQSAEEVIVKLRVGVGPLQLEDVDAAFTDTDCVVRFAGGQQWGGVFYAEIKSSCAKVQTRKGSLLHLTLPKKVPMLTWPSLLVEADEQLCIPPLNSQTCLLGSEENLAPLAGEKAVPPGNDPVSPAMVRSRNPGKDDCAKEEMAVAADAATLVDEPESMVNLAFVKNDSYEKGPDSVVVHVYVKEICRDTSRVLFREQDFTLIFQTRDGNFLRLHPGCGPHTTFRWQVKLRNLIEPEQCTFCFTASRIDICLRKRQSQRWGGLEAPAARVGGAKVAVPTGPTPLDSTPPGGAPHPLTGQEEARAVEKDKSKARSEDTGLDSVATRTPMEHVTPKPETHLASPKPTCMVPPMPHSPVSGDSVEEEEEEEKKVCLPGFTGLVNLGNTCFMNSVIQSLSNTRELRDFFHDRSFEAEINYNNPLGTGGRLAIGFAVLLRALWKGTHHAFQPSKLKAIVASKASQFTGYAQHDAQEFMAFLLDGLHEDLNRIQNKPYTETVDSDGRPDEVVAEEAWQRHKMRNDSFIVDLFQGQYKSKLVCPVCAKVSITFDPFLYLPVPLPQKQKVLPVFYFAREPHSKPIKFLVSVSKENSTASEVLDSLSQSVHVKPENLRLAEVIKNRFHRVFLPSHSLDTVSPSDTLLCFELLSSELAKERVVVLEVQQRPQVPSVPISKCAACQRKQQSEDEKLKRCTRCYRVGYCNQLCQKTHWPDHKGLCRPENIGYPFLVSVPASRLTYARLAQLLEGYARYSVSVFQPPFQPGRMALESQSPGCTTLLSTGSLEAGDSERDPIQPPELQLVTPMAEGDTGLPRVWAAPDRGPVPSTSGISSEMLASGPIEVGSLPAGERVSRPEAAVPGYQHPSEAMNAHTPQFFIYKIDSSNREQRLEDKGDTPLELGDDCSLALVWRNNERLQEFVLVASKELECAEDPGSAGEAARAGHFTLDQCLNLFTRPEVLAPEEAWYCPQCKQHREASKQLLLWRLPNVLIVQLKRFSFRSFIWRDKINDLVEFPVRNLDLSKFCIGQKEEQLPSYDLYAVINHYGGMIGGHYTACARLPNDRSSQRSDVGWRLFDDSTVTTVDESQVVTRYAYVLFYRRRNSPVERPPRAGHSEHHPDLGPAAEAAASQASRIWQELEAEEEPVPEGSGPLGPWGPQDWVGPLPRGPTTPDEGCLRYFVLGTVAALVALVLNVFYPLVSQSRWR
In short: (§1)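 Labelled DUBs from HEK293T lysate were NeutrAvidin-enriched, digested with LysC and trypsin, and run by diaPASEF LC-MS/MS. Before that, each 495 µg sample in Tris/CHAPS/IGEPAL buffer with protease inhibitors was treated in triplicate with fragment at 200 µM or vehicle for 3 h, then with Biotin-Ahx-Ub-VS at 0.5 µM final for 1 h. Values are average log2 ratios of fragment over vehicle by unpaired t-test, based on global-median-normalised Spectronaut label-free quantities from proteins with ≥2 unique peptides.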

[2] = molecular target: USP24 (UniProt Q9UPU5)
In short: as §1

[3] = molecular target: T2, USP25 (UniProt Q9UHP3)
T2 sequence (whole entry): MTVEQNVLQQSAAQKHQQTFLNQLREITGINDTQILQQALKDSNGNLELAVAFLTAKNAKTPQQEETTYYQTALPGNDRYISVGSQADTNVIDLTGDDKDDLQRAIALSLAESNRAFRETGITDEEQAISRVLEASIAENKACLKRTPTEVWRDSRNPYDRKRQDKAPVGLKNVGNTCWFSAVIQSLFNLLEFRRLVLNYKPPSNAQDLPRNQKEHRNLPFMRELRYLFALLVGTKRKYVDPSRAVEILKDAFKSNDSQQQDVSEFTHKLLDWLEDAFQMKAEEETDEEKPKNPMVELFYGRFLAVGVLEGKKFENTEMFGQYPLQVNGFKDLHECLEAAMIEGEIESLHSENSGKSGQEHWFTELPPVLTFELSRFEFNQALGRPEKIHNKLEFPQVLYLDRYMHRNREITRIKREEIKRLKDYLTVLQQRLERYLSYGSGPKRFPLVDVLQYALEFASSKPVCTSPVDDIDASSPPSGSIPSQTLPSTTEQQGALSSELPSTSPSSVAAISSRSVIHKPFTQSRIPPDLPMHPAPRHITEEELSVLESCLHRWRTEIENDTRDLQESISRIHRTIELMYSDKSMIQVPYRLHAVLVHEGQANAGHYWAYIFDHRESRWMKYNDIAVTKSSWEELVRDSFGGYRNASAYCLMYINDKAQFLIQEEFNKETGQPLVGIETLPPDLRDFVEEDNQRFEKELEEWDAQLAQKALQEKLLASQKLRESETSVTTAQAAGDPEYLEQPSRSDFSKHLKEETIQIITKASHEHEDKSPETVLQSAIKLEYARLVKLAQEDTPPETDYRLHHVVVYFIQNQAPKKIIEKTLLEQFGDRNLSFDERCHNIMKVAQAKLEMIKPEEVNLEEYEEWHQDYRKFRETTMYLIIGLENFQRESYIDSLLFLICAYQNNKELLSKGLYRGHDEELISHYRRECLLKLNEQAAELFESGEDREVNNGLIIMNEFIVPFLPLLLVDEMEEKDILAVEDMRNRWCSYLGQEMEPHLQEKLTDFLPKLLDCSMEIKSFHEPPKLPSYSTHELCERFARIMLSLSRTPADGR
In short: as §1

[4] = molecular target: T3, USP28 (UniProt Q96RU2)
T3 sequence (whole entry): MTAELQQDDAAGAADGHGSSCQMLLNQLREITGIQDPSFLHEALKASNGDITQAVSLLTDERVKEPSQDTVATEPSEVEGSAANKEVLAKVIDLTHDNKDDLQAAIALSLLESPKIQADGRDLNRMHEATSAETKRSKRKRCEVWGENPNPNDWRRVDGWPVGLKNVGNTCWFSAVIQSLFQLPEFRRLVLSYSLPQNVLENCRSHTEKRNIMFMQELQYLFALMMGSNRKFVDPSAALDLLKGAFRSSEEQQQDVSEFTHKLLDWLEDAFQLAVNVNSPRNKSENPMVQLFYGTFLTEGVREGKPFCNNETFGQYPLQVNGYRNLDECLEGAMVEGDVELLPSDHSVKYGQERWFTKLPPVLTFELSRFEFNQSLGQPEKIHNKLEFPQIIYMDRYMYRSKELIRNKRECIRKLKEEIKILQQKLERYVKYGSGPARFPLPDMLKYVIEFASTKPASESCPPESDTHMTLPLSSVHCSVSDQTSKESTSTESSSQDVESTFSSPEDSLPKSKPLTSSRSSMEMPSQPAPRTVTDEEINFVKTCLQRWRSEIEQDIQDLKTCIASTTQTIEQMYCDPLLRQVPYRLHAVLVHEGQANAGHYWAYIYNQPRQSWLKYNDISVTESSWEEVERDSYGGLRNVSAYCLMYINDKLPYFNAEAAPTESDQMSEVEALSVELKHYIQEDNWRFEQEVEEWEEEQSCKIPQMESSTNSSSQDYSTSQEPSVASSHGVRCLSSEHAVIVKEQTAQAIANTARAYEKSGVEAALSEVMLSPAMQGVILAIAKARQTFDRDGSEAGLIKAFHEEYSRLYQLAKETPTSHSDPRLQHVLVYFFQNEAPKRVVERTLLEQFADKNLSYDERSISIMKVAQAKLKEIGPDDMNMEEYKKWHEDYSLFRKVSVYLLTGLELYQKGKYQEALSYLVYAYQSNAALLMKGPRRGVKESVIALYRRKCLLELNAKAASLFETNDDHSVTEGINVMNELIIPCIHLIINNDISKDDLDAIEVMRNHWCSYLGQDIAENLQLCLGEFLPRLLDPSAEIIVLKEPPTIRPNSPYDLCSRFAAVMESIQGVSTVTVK
In short: as §1

Measured: log2 ratio of Biotin-Ahx-Ub-VS probe labelling

Chain of USP24 (Q9UPU5 whole entry): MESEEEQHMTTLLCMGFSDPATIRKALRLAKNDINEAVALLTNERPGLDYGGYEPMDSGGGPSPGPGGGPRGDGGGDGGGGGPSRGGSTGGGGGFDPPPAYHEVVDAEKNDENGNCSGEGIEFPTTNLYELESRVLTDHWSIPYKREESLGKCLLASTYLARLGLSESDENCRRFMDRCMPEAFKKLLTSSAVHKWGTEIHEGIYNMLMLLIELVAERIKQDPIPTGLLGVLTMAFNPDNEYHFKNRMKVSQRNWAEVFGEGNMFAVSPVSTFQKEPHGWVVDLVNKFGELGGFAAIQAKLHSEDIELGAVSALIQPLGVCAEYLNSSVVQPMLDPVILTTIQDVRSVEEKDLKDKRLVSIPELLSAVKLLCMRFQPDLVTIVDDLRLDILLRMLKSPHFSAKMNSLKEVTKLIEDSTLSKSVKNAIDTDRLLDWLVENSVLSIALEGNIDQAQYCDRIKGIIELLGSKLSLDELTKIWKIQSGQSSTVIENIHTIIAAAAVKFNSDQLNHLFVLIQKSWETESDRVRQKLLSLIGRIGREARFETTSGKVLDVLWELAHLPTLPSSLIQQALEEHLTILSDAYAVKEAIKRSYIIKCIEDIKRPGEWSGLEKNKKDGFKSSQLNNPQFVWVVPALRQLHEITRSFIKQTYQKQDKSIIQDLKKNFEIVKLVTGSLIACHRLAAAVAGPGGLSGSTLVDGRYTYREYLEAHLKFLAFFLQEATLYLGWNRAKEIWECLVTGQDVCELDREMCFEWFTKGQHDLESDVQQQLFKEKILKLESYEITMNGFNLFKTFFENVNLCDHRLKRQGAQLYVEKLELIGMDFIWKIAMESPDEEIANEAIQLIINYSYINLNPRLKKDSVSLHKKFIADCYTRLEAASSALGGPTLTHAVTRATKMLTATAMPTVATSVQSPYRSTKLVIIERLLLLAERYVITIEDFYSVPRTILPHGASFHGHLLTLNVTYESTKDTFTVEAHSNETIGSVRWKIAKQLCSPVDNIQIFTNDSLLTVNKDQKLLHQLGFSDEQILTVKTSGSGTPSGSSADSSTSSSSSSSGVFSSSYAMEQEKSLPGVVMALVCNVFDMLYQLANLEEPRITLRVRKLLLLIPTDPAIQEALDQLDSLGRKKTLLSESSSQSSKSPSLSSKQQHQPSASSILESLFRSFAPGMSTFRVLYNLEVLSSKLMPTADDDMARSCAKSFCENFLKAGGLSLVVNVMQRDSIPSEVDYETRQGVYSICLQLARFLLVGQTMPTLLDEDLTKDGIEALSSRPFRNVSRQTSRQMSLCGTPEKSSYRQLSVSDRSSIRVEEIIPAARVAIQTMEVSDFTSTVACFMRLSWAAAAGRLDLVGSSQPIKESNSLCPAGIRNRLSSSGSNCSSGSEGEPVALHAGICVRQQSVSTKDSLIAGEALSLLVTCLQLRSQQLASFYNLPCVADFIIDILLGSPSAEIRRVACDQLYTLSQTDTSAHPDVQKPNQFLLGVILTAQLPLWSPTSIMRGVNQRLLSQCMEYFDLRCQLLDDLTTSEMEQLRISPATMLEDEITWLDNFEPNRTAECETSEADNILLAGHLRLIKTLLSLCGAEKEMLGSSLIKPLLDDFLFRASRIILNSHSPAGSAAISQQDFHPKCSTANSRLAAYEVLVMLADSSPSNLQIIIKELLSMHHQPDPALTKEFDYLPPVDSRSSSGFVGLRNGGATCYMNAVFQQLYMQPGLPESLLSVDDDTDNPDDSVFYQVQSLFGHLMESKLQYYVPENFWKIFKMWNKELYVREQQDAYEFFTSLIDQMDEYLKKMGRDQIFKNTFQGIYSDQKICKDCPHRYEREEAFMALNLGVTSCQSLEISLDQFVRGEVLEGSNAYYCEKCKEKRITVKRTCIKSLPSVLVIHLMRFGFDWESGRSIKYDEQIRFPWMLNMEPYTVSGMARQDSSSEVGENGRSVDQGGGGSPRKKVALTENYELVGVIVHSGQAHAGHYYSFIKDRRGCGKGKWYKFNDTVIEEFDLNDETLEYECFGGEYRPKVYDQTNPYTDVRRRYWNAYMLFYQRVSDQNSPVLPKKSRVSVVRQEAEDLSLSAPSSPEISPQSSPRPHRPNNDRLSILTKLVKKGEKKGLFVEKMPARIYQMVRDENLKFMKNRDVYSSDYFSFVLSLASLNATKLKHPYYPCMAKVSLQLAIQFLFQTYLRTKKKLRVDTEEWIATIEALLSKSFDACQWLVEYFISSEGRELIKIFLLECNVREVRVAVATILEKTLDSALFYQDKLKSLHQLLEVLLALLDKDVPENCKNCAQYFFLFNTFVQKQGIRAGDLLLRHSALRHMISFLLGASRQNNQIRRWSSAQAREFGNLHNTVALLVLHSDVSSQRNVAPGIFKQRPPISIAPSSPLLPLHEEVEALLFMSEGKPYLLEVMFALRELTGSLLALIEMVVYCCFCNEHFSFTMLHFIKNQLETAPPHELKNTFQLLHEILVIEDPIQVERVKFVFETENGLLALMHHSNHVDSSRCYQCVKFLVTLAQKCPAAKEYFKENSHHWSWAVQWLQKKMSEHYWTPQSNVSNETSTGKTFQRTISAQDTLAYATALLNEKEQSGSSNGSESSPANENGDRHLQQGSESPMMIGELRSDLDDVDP

O=C(CCl)N1CCc2ccccc2C(O)C1 (centres undefined)
inactive: [1] -0.315 | [2] -0.483 | [3] -0.343 | [4] -0.698
